NadD inh: inhibitors of S. aureus NadD, primary screen, biochemical, colorimetric, uHTS. purified NadD enzyme, colorimetric absorbance read-out. hit rate 0.78% among 360,000. AID 602399, 2012. Nicotinate-nucleotide adenylyltransferase NadD (Staphylococcus aureus N315). inhibition, % at 20 µM; in the data active = inhibition above about 26%
DAGLB inh: DAGLB lipase inhibitors, primary screen, biochemical, fluorescence, HTS. Diacylglycerol lipase-beta (Homo sapiens), Q8NCG7. HEK293T DAGLB membrane lysate, EnzChek fluorogenic substrate. inhibition, % at 5.17 µM. hit rate 0.059% among 340,000. AID 504411, 2011; in the data active = inhibition above about 34%;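 also: 0% = enzyme with vehicle and 100% = wells lacking enzyme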
Target sequence (Q8NCG7 whole entry, looked up): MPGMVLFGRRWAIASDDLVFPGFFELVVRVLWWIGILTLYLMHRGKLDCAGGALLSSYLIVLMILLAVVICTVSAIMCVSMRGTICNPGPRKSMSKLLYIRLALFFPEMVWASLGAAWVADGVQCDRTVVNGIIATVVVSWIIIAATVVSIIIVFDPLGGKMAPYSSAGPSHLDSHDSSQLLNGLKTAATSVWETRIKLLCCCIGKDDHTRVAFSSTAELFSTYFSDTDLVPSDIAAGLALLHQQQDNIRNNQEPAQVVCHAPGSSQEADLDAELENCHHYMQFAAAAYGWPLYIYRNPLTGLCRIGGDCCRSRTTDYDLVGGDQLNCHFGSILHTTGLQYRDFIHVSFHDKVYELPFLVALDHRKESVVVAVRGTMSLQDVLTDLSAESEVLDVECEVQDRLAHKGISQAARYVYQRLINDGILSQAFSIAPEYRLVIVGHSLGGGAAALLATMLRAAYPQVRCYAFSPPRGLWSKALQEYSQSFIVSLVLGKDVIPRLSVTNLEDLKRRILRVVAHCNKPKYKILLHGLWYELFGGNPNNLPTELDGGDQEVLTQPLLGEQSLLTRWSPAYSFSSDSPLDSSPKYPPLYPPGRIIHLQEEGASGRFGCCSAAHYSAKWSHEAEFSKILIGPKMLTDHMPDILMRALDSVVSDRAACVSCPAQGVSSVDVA
sPLA2-III inh: human group III sPLA2 inhibitors, primary screen, biochemical, QFRET, BODIPY PC-A2 liposome substrate; AID 743126, 2013; QFRET BODIPY PC-A2 liposome hydrolysis, fluorescence; Group 3 secretory phospholipase A2 (Homo sapiens), Q9NZ20; inhibition, % at 12.2 µM; hit rate 0.56% among 370,000;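 active = inhibition above mean plus 3 SD of compounds lying within the high and low control bounds, cut at about 19% in these data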;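 also: 0% = median of test compound wells and 100% = no enzyme DMSO wells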
ARNT TACC3 PPI: disruptors of ARNT/TACC3 protein interaction, primary screen, biochemical, AlphaScreen, single concentration | AlphaScreen His-ARNT PAS-B/GST-TACC3 binding, luminescence; TACC3 fragment carries E629A point mutation | inhibition, % at 9.99 µM | hit rate 0.66% among 390,000 | AID 623870, 2012;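 active = mean inhibition of replicates at least 50% and at least half of replicates each reaching 50%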;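 also: 0% = complete ARNT plus TACC3 wells and 100% = ARNT alone without TACC3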
Neddylation inh: inhibitors of cullin neddylation, primary screen, biochemical, TR-FRET, uHTS, NAE and Ubc12; inhibition, % at 25 µM; hit rate 0.58% among 360,000; in the data active = inhibition above about 36%
hGIII sPLA2 conf: human group III sPLA2 inhibitors, confirmation, biochemical, QFRET, triplicate; shares compounds with sPLA2-III inh; recombinant hGIII-sPLA2, BODIPY PC-A2 QFRET fluorescence; inhibition, % at 12.2 µM; hit rate 34% among 2,000; AID 743280, 2014;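 active = mean inhibition across triplicates above the hit cutoff set in the earlier primary screen, cut at about 19% in these data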;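 also: 0% = enzyme with DMSO and 100% = DMSO wells lacking enzyme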
535nm interf: 535nm fluorescence optical interference, confirmation, artefact control for HGIII-sPLA2 inhibitor project, biochemical, QFRET | shares compounds with sPLA2-III inh | inhibition, % at 12.2 µM | BODIPY FL product fluorescence interference | hit rate 8.5% among 2,000;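 active = average inhibition above the solvent-only control mean plus 3 SD, cut at about 6% in these data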;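 also: 0% = DMSO with substrate plus product and 100% = DMSO with substrate alone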
BODIPY interf DR: 535nm fluorescence optical interference, dose response, artefact control for HGIII-sPLA2 inhibitor project, biochemical, QFRET; 240 tested, under 10 active; shares compounds with sPLA2-III inh; IC50, µM; BODIPY FL product fluorescence interference, cell-free;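 active = IC50 at or below 10 µM; inactive = IC50 above 10 µM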
* hit, by the source's call; nt = not tested or not shown. Most compounds without a hit are left out; they make up all but 2% or so of the library.

SMILES	NadD inh	DAGLB inh	sPLA2-III inh	ARNT TACC3 PPI	Neddylation inh	hGIII sPLA2 conf	535nm interf	others
S=c1[nH]nc(Cc2ccccc2)n1-c1ccccc1	-4	0	14	-1	5	nt	nt
COCC(=O)Nc1ccc2c(c1)C(=O)N(C)C[C@@H](OC)[C@@H](C)CN(Cc1cccnc1)[C@H](C)CO2	nt	nt	nt	-10	nt	nt	nt
COc1ccc(CN(C)C[C@H]2OCCCC[C@H](C)Oc3ccc(NC(=O)Nc4c(C)noc4C)cc3C(=O)N([C@@H](C)CO)C[C@@H]2C)cc1	nt	nt	nt	4	nt	nt	nt
CC(C)OC1(c2ccccc2)OC(=O)c2ccccc21 (configuration not stated)	-2	1	-1	-5	4	nt	nt
COc1cccc(NC(=O)N[C@H]2C=C[C@@H](CC(=O)Nc3ccc(-c4ccccc4)cc3)O[C@H]2CO)c1	nt	nt	nt	7	nt	nt	nt
CCn1c(-c2c[nH]c3ccccc23)n[nH]c1=S	9	-1	24*	3	9	15	0
CCCCC(=O)NC(c1ccccc1Cl)c1ccc2cccnc2c1O (configuration not stated)	-1	9	28*	6	0	25*	-5
Cc1cccc(NC(=S)NNC(=O)c2ccccc2OC(F)F)c1	-2	-2	23*	17	1	36*	-4
CC(=O)N1[C@@H]2c3cccc(=O)n3C[C@@H]2[C@@H](CO)[C@@H]1C(=O)NCc1ccc(F)cc1	nt	nt	nt	2	nt	nt	nt
C[C@H]1CN([C@@H](C)CO)C(=O)c2cc(-c3cccc(C#N)c3)cnc2O[C@H]1CN(C)Cc1ccncc1	nt	nt	nt	-6	nt	nt	nt
CO[C@H]1CN(C)C(=O)c2ccc(NC(=O)c3nc4ccccc4s3)cc2OC[C@H](C)N(Cc2cncnc2)C[C@H]1C	nt	nt	nt	0	nt	nt	nt
CN1CCN(C(=O)C[C@@H]2C[C@H]3c4cc(NC(=O)Nc5ccc(C(F)(F)F)cc5)ccc4O[C@H]3[C@H](CO)O2)CC1	nt	nt	nt	10	nt	nt	nt
Nc1[nH]n2c(=O)c3c(nc2c1N=Nc1ccccc1)CCCC3	16	11	15	12	-58	nt	nt
O=C1OC(c2ccccc2)/C(=C(/O)c2ccc(Cl)cc2)C1=O (configuration not stated)	8	8	22*	-16	-5	-39	-3
S=C(NCCc1ccccc1)N/N=C/c1cccs1	-1	nt	20*	nt	-6	20*	-1
COc1ccc(NC(=O)Nc2ccc3c(c2)C(=O)N([C@H](C)CO)C[C@H](C)[C@@H](CN(C)S(=O)(=O)c2c(C)noc2C)OCCCC[C@H](C)O3)cc1	nt	nt	nt	2	nt	nt	nt
Cc1cccc(C(=O)NNC(=S)NC(=O)c2ccccc2)c1	-1	-4	23*	16	-1	36*	-5	BODIPY interf DR=>122
COC(=O)C1=C(C)NC2=C(C(=O)CC(C)(C)C2)C1c1cnn(C)c1C (configuration not stated)	-7	-2	21*	-1	40*	1	-3
C[C@H]1CN([C@@H](C)CO)C(=O)c2cccc(NS(C)(=O)=O)c2O[C@H]1CN(C)C(=O)Nc1ccc2c(c1)OCO2	nt	nt	nt	3	nt	nt	nt
CCN(CC)C(=O)CNC(=S)N(CCCN1CCOCC1)Cc1cccs1	2	-1	20*	0	4	3	-11
COc1ccc(NC(=O)N2CCCCC2c2cccnc2)cc1 (configuration not stated)	-2	-1	22*	1	0	4	-5
CC/C(=N/NC(=O)c1ccc(Br)cc1)c1ccc(OCCN2CCOCC2)cc1	-1	-2	21*	-1	5	11	-7
COc1ccc(NC(=O)C2CCC(N3C(=O)C4C5C=CC(C5)C4C3=O)CC2)cc1 (configuration not stated)	0	0	5	nt	6	nt	nt
Cc1cccc(S(=O)(=O)N2CC[C@@H]3[C@H]2c2cc(C#Cc4cccc(F)c4)ccc2N[C@@H]3CO)c1	nt	nt	nt	11	nt	nt	nt
C[C@@H](O)C#Cc1ccc([C@@H]2[C@@H](CO)N3CCCCN(C(=O)Nc4ccccc4)C[C@H]23)cc1	nt	nt	nt	-6	nt	nt	nt
SMILES	NadD inh	DAGLB inh	sPLA2-III inh	ARNT TACC3 PPI	Neddylation inh	hGIII sPLA2 conf	535nm interf	others
COc1ccc(NC(=S)NC(NC(=O)c2ccccc2Cl)C(Cl)(Cl)Cl)c([N+](=O)[O-])c1 (configuration not stated)	7	7	28*	0	-36	35*	7.2*
CO[C@H]1CN(C)C(=O)c2cc(NC(=O)Nc3ccccc3F)ccc2OC[C@H](C)NC[C@@H]1C	nt	nt	nt	-8	nt	nt	nt
CN=c1scc(-c2ccccc2F)n1/N=C/c1ccc[nH]1	9	3	35*	14	1	29*	3	BODIPY interf DR=>122
COc1cc2c(cc1OC)C(c1ccc([N+](=O)[O-])cc1)NCC2 (configuration not stated)	-2	-2	20*	-1	-30	5	-8
COC(=O)c1ccc(NC(=O)CNCc2ccncc2)cc1	1	0	21*	-2	5	3	-5
O=C(C[C@H]1CC[C@H]2[C@@H](COC[C@@H](O)CN2C(=O)c2cccnc2)O1)NCc1ccccc1	nt	nt	nt	1	nt	nt	nt
C[C@@H]1CN([C@@H](C)CO)C(=O)c2cc(NC(=O)c3ccccc3)ccc2O[C@@H](C)CCCCO[C@H]1CN(C)S(=O)(=O)c1cccs1	nt	nt	nt	3	nt	nt	nt
O=C(CNC1CCCC1)Nc1cc(Cl)ccc1[N+](=O)[O-]	-5	-1	21*	37	-18	14	-5
S=c1[nH]cc(-c2ccc(Cl)cc2)n1Cc1ccccc1	5	0	24*	-3	-281	9	2
CC(=O)Nc1ccc(NC(=O)COC(=O)/C=C/c2ccc3c(c2)OCO3)cc1	2	0	2	17	nt	nt	nt
COc1cccc(/C=N/NC(=O)COc2cccc3cccnc23)c1O	10	0	-26	3	0	nt	nt
CCCN(C)C[C@H]1Oc2cc(C#CCC3CCCC3)ccc2S(=O)(=O)N([C@H](C)CO)C[C@@H]1C	nt	nt	nt	24	nt	nt	nt
COc1ccc(O)c(/C=N/NC(=S)Nc2cccc(S(=O)(=O)N(C)C)c2)c1	-1	13	24*	65*	nt	11	12*
Cc1ccc(-c2c(C#N)c(N)nc3c2CCCCCC3)o1	6	-2	-6	8	19	nt	nt
C[C@H]1CCCCO[C@@H](CN(C)Cc2ccccc2)[C@@H](C)CN([C@@H](C)CO)C(=O)c2cc(NC(=O)Nc3cccc4ccccc34)ccc2O1	nt	nt	nt	4	nt	nt	nt
